The values below come from PubChem BioAssay AID898 (University of Pittsburgh Molecular Library Screening Center, 2007).

Each structure is given as a SMILES string. Hit rate of the full screen: of about 140,000 compounds, about 220 (0.16%) were called active. What follows is part of a selection rich in actives, with near analogues and random picks from the rest. Unmarked numbers belong to inactive results. No stated cut-off is given here; in the data, active means inhibition above about 50%; inactive means the rest.

This experiment concerns YopH tyrosine phosphatase [Yersinia enterocolitica]. The experiment is described as follows: YopH tyrosine phosphatase inhibitors, primary screen, biochemical, fluorescence Ex485/Em525 (AID 898). As to conditions: stronger effect = higher value, concentration not given here.
As for `CC(C)c1nccn1S(=O)(=O)c1cc([N+](=O)[O-])ccc1Cl`, the inhibition – broadly, the relative decrease from the control value, in per cent – is -25.1%.

With `Cc1ccc(-c2cc(C(=O)N/N=C/C=C/c3ccccc3)n[nH]2)o1`, the inhibition was -23%.

For `O=C(NCCOc1ccccc1Cl)C(=O)Nc1ccccc1`, the inhibition was -35.1%.

With `CCOC(=O)c1cccnc1NC(=O)c1ccncc1`, the inhibition was -10.3%.

As to `COc1ccc(Br)cc1CN(C)CC(=O)Nc1cc(Cl)cc(Cl)c1`, the inhibition was -5.01%.

As for `O=C(COC(=O)/C=C/c1ccc(S(=O)(=O)N2CCCCCC2)cc1)NCc1ccccc1Cl`, the inhibition was -43.5%.

As for `CCCOc1ccc(NC(=O)C2OC3OC(C)(C)OC3C3OC(C)(C)OC23)cc1` (configuration not stated), the inhibition is -26.3%.

Take `C=CCNC(=O)/C=C/c1ccc(C(C)C)cc1`: the inhibition was -23.5%.

Consider `CC(C)Nc1nnc(SCC(=O)c2c[nH]c3ccccc23)s1`, for which the inhibition was -37.7%.

Take `CCOc1ccc(Br)cc1S(=O)(=O)Nc1cccc(S(=O)(=O)N(CC)CC)c1`: the inhibition was -29.5%.

Consider `Cc1ccc2c(c1)C1CN(C)CCC1N2C(=O)c1ccccc1NS(=O)(=O)c1ccc(F)cc1C` (configuration not stated), for which the inhibition is -30.2%.

As for `CC(C)(C)C(=O)NC(NC(=S)Nc1ccc(S(N)(=O)=O)cc1)C(Cl)(Cl)Cl` (configuration not stated), the inhibition is -18.5%.

In the case of `CC(=O)c1c(C)[nH]c(C(=O)OCC(=O)Nc2sc3c(c2C#N)CCCC3)c1C`, the inhibition is -24.9%.

As for `CC(C)CNC(=O)COC(=O)c1ccccc1OCC(=O)Nc1ccc(Br)cc1`, the inhibition is -23.1%.

In the case of `COc1ccc2c(CC(=O)OCC(=O)Nc3ccccc3[N+](=O)[O-])coc2c1`, the inhibition was -29.4%.

For `CC1CCN(C2=NC(=O)/C(=C/c3cn[nH]c3-c3ccccc3)S2)CC1`, the inhibition is -21.6%.

As to `CCNC(=S)N1CCC(c2nc3cc(C)c(C)cc3[nH]2)CC1`, the inhibition was -17.7%.

As to `COc1cc(C(=S)NC2CCCCC2)ccc1O`, the inhibition is -30.2%.

In the case of `COC(=O)c1ccccc1NS(=O)(=O)c1ccc2[nH]c(=O)[nH]c2c1`, the inhibition is -13.2%.

As for `Cc1cc([N+](=O)[O-])nn1CC(=O)Nc1ccc(Cc2ccncc2)cc1`, the inhibition was -27.8%.

Consider `O=C(Nc1nnc(SCc2ccccc2Cl)s1)c1cccc([N+](=O)[O-])c1`, for which the inhibition is -19.7%.

On to `Cc1ccc(O)c(-c2cc(C(=O)Nc3c(C)n(C)n(-c4ccccc4)c3=O)[nH]n2)c1`, for which the inhibition was -27%.

Regarding `O=C(CSc1nc2ccccc2[nH]1)Nc1nc(-c2ccccc2)c(-c2ccccc2)o1`, the inhibition is -23.6%.

With `CN(C)c1ccc(/C=N/N(Cc2ccccc2)c2ccccc2)cc1`, the inhibition is -23.4%.

Consider `CCc1cccc(CC)c1NC(=O)COc1ccccc1C(=O)c1cc(C#N)c(=O)n(C2CCCCC2)c1`, for which the inhibition was -24.5%.

With `CCCc1nc(SCC(=O)Nc2ccc(S(=O)(=O)N(C)C)cc2)c2ccccc2n1`, the inhibition was -25.4%.

Consider `C=CCOc1ccc(/C=N/NC(=O)C(C)Sc2ccccn2)cc1OCC` (configuration not stated), for which the inhibition is -28.1%.

For `Cc1ccc(-c2csc(NNC(=O)c3ccccc3)n2)cc1`, the inhibition is -36.8%.

Consider `COc1ccc(-n2c(C)cc(C(=O)CN3C(=O)NC4(CCc5ccccc54)C3=O)c2C)cc1` (configuration not stated), for which the inhibition was -19.6%.

Consider `C=CCNCCCCOc1ccccc1`, for which the inhibition is -29.1%.

As to `CC(NC(=O)C(=O)NN=C1CCC(C(C)(C)C)CC1)c1ccccc1` (configuration not stated), the inhibition was -22%.

On to `CCCC(NC(=O)c1ccco1)c1nc2ccccc2[nH]1` (configuration not stated), for which the inhibition was -24.8%.

For `Cc1cc([N+](=O)[O-])ccc1NC(=O)C1CCCO1` (configuration not stated), the inhibition is -25.6%.

Consider `Cc1ccccc1-n1nc(C)c2c1N=C1C(Cl)=CC(Cl)=CN1C2c1ccc(C(=O)O)cc1` (configuration not stated), for which the inhibition is -22.9%.

Take `CCS(=O)(=O)Nc1cccc(-c2cc(-c3ccccc3)c3cc(C)ccc3n2)c1`: the inhibition was -8.31%.

With `O=C(NC1CCCCCC1)c1cccnc1Sc1ccc(Cl)cc1`, the inhibition was -17.2%.

As for `CCOc1ncccc1C(=O)N(C)CC(=O)Nc1ccc(F)cc1`, the inhibition was -16.5%.

Take `COc1cc(/C=N/NC(=O)CCc2n[nH]c(=O)[nH]c2=O)ccc1O`: the inhibition is -11.1%.

As to `Cc1ccc2[nH]cc(CCCN3C(=O)c4ccccc4C3=O)c2c1`, the inhibition was -23.7%.

As for `O=S(=O)(ON(c1ccccc1)S(=O)(=O)c1ccccc1)c1ccccc1`, the inhibition is -36.9%.

For `N#Cc1c(-c2ccc(F)cc2)cc(C2CC2)nc1SCC(=O)c1cccs1`, the inhibition is -21.7%.

Consider `O=c1cc(-c2ccccc2)[nH]c2cc(F)ccc12`, for which the inhibition was -25.5%.

Consider `Cc1scc(C(=O)NNC(=S)NCC(C)C)c1C`, for which the inhibition was -19.1%.

`COCCNC(=O)c1ccccc1NS(=O)(=O)c1ccc(C)c([N+](=O)[O-])c1`: the inhibition was -4.7%.

With `CC(=O)Nc1ccc(C(=O)OCC(=O)Nc2ccc([N+](=O)[O-])cc2C(F)(F)F)cc1`, the inhibition is -15.8%.

For `CCCN1C(=O)C(Cc2nc3ccccc3c(=O)n2-c2ccccc2)c2cc(C)ccc21` (configuration not stated), the inhibition was -10.9%.

On to `COc1ccc(-c2cc(C(F)(F)F)nc(SCC(=O)Nc3ccc4c(c3)OCO4)n2)cc1OC`, for which the inhibition is -21.2%.

Turning to `Cc1nonc1C(=O)N/N=C/c1ccc(O)cc1`, the inhibition is -21.7%.

As to `Cc1ccc(N(Cc2cc3ccccc3[nH]c2=O)C(=O)c2cccs2)cc1`, the inhibition was -10.8%.

`CCCCN(C)c1ccc([N+](=O)[O-])cc1`: the inhibition was -11%.

For `Cc1ccc2c(CC(=O)NCc3cccs3)coc2c1`, the inhibition was -29.9%.

Take `Cc1ccc(C(=O)N(CN2CCCC2=O)c2ccc(F)cc2)cc1`: the inhibition was -41.7%.

With `Cc1ccc(CCCOC(=O)C[N+]2(C)CCCC2)cc1`, the inhibition was -21.4%.

Turning to `O=C(OCC1O[C@@H](OC(=O)c2cc(O)c(O)c(O)c2)[C@@H](OC(=O)c2cc(O)c(O)c(O)c2)[C@@H](OC(=O)c2cc(O)c(O)c(O)c2)[C@@H]1OC(=O)c1cc(O)c(O)c(O)c1)c1cc(O)c(O)c(O)c1` (some centres not stated), the inhibition is 71.9% (active).

Turning to `COc1ccc(OCCNS(=O)(=O)Cc2ccccc2)cc1`, the inhibition was -30.4%.

Take `C=CCn1c(SCC(N)=O)nnc1-c1cc2c(s1)CCC(CC)C2` (configuration not stated): the inhibition was -11%.

Take `Cc1cccc(OCCNC(=S)NC(=O)c2cccnc2)c1`: the inhibition is -28.5%.

As for `CCCCN=C1C([N+](=O)[O-])=CC=C2C1=NC1(CCCCC1)N2O`, the inhibition was -23.5%.

In the case of `O=C(CSc1nnc(SCc2ccc(Cl)cc2)s1)N/N=C/c1ccccc1Cl`, the inhibition was -26.2%.

As for `Cc1ccc(C(=O)COC(=O)CCCC(=O)NC2CCCCC2)cc1[N+](=O)[O-]`, the inhibition is -26.3%.

Turning to `CC(=O)Nc1cccc(/C(C)=N/NC(=O)c2c(-c3ccccc3Cl)noc2C)c1`, the inhibition was -32.1%.

On to `Cc1cc(C(=O)CSc2nc(N)cc(=O)[nH]2)c(C)n1-c1cccc(F)c1`, for which the inhibition was -16.4%.

As for `CC(C)Cc1nn2c(=O)cc(O)nc2s1`, the inhibition is -35.6%.

Regarding `CC1=C(C)CC(C(=O)NNC(=O)c2csc3c2CCC(C(C)(C)C)C3)C(C(=O)O)C1` (configuration not stated), the inhibition is -33.4%.

`COc1ccc(NC(=O)c2sc(N3CCOCC3)nc2-c2ccccc2)c(OC)c1`: the inhibition was -1.88%.

Turning to `CCCCCOc1ccc(/C=C/C(=O)NCCc2nc3ccccc3[nH]2)cc1OC`, the inhibition is -36.7%.

Consider `NC1=NC(=O)S/C1=C\c1ccc(O)cc1`, for which the inhibition was -36.5%.

Take `Cc1ccc(S(=O)(=O)Nc2nc(C)cc(N/N=C/c3ccc(O)cc3)n2)cc1`: the inhibition is -24.5%.

With `C/C(=N\NC(=O)c1ccc(CSc2nc(C)cc(C)n2)cc1)C1CCCCC1`, the inhibition was -27.2%.

In the case of `O=C(c1cccs1)n1nc(NCc2ccccc2)nc1NCc1ccccc1`, the inhibition is -28.9%.

With `COc1ccc(C/C(C)=N/NC(=O)c2cc(C)oc2C)cc1`, the inhibition was -13.9%.

Turning to `CN(CC(=O)NCCc1ccccc1)S(=O)(=O)c1cnc[nH]1`, the inhibition was -21%.

With `CN(C)CCNC(=O)Cc1ccc([N+](=O)[O-])cc1`, the inhibition was -24.9%.

For the molecule `C=CCNC(=S)NNC(=O)COc1c(Cl)cc(Cl)cc1Cl`, the inhibition is -25.1%.

Consider `CN1CCN(c2ccc(NC(=O)c3ccc4c(c3)[nH]c(=O)n4Cc3ccc(F)cc3)cc2)CC1`, for which the inhibition is -24.8%.

Turning to `Cc1ccc(/C=C/C(=O)Nc2cc(S(=O)(=O)N3CCCCCC3)ccc2OCC(F)(F)F)o1`, the inhibition is 7.49%.

Take `CCOC(=O)c1c(C)[nH]c2c1-c1ccccc1C(=O)C2=O`: the inhibition was 78.7% (active).

As to `CCOC(=O)c1c(C)[nH]c(=S)c(C#N)c1-c1ccccc1`, the inhibition was -37.4%.

Regarding `NNc1nc2c(Cl)cccc2s1`, the inhibition is -22%.

Turning to `CCNC(=S)N(CCc1c(C)[nH]c2ccc(C)cc12)Cc1ccco1`, the inhibition is -11.6%.

As for `S=C(NCCc1ccccc1)NCC1CCCO1` (configuration not stated), the inhibition is -37.5%.

As for `COc1cc(OC)cc(C(=O)N[C@H](C(=O)OCC(=O)NC(C)c2ccccc2)C(C)C)c1` (some centres not stated), the inhibition is -27.4%.

In the case of `COC1=CCC2([N+](=O)[O-])CN(CC(=O)O)CC1([N+](=O)[O-])C2` (configuration not stated), the inhibition was -24.9%.

On to `COc1ccc(OCC(=O)Nc2cc(C)c(Cl)cc2OC)c([N+](=O)[O-])c1`, for which the inhibition is -16.9%.

Regarding `CCOc1ncccc1C(=O)N(CC)CC(=O)Nc1ccc(NC(C)=O)cc1`, the inhibition was -14.7%.

Turning to `CC(=O)NC1C(OCc2ccccc2)OC(COC(C)=O)C(OC(C)=O)C1OC(C)=O` (configuration not stated), the inhibition was -23.9%.

For the molecule `COCCCN(C(=S)Nc1c(C)cc(C)cc1C)C(C)c1ccncc1` (configuration not stated), the inhibition is -22.6%.
